Laboratory results: PubChem BioAssay AID686952 (The Scripps Research Institute Molecular Screening Center, 2013)
About 2,600 (81%) of roughly 3,200 compounds were called active.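 The calls were made as follows: active = activation above the all-compound mean plus 3 SD, ignoring values outside control-based bounds (cut at about 4.8% in these data); inactive = the rest.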 The set was probably picked from earlier hits. Not all results are given here.

Assay: EDANS-DABCYL substrate optical interference, artefact control for kallikrein-7 zymogen activator project, biochemical, fluorescence intensity, high throughput (AID 686952);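 also: value is the 4 h activation minus the activation read at time zero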
Conditions: no enzyme, 4 h, at 7 µM, hits give high values

**Q.** With `Cc1nc2ccc(N3CCN(C)CC3)cc2nc1C` as the compound, how does the activation read?
**A.** 13.9% (active)

**Q.** With `COc1cccc(-c2nc3ccc(N4CCN(C)CC4)cc3[nH]2)c1` as the compound, how does the activation read?
**A.** 65.7% (active)

**Q.** Which activation does the source give for `CCOc1ccc(-c2cc(C)[n+](CCN(CC)CC)c(-c3ccc(OCC)cc3)c2)cc1` here?
**A.** 37.3% (active)

**Q.** For `CCOC(=O)c1c(N)n(CCN2CCOCC2)c2nc3ccccc3nc12`, which activation is on record?
**A.** 31.4% (active)
